NPC1 prom act – NPC1 promoter activation | Huh7 NPC1 promoter luciferase reporter, 24 h | Potency, µM (series often up to 9.22 µM), inactives show at the highest dose activation, most hits filed as activators | 320,000 compounds, 2.4% hits; note: % of control where 0% means no effect; nearly all actives have a fitted effect of over 60% in size
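Huh7 reporter cells (NPC1 promoter driving luciferase) are dosed with compound for 24 h at 37 °C, 5% CO2; luciferase detection reagent is then added and luminescence measured after 10 min at ambient temperature.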
FLuc counter – firefly luciferase modulation, counter-screen for miR-21 project | purified FLuc, Km substrates, luminescence inhibition | Potency, µM (top dose mostly 57.5 µM), for the others: top-dose activity change, negative = inhibition, actives largely listed as inhibitors | 360,000 compounds, 6.9% hits | P08659 | AID 588342;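 note: plate controls were vehicle for no effect and reference inhibitor for full effect; nearly all actives have a fitted effect of over 55% in size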
Target sequence (P08659 whole entry, looked up): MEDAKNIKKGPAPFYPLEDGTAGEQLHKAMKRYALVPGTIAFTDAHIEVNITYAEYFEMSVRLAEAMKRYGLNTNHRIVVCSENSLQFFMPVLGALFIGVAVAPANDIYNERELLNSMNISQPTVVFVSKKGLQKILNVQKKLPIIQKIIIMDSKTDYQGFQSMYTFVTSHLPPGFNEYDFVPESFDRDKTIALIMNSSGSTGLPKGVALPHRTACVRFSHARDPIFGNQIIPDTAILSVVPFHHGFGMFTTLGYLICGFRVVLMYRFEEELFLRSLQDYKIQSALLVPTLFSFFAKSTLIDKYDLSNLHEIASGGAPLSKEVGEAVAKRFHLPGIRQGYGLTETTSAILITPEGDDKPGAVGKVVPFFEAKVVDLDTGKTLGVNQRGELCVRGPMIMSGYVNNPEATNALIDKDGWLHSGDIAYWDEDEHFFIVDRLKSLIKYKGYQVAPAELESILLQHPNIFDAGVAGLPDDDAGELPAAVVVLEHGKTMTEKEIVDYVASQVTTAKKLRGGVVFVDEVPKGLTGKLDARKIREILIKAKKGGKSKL
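Purified P. pyralis luciferase (10nM final) with 10uM D-luciferin and 10uM ATP (Km levels) in 50mM Tris acetate pH 7.5, 10mM Mg acetate, 0.01% Tween-20, 0.05% BSA; qHTS 6-point titration, ~60 µM downward; luminescence read.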
ELG1 genotox – genotoxicity induction in ELG1-luciferase HEK293T cells; HEK293T ELG1-luciferase reporter, luminescence, 16 h; Potency, µM (top dose mostly 46 µM), for the others: top-dose activity change, positive = activation, actives largely listed as activators; 330,000 compounds, 1.3% hits; AID 504466; note: % of control where 0% means no effect; nearly all actives have a fitted effect of over 60% in size
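Cells (2,000/well) expressing the ELG1-luciferase fusion are dosed by pin tool and kept 16 hr at 37 °C, 5% CO2. Signal comes from ONE-Glo luciferase reagent after 30 min at room temperature.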
SMN2 splice up – SMN2 splice variant enhancement; Potency, µM (series often up to 46.1 µM), for the others: at the highest dose activity change, positive = activation, most hits filed as activators; 210,000 compounds, 2.8% hits; AID 1458; HEK293 SMN2-luciferase splicing reporter, luminescence, 30-36 h; note: % of control where 0% means no effect; nearly all actives have a fitted effect of over 55% in size
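qHTS luciferase splicing reporter: luminescence rises when SMN2 exon 7 is included in transfected HEK293 cells. Compound exposure lasted 30-36 h at 37C, with 4.5 mM final sodium butyrate as control, followed by a ONE-Glo read.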
Rab9 prom act – activators of Rab9 promoter; Huh7 Rab9 promoter-luciferase reporter, luminescence, 24 h; Potency, µM (titrated, usually from 9.22 µM), without a hit: at the highest dose activation, negative = inhibition, hits mostly activators; 320,000 compounds, 2.8% hits; note: % of control where 0% means no effect; nearly all actives have a fitted effect of over 60% in size
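Huh7 cells stably carrying a Rab9 promoter-luciferase reporter, 1500 cells per well in OP-MEM I with 10% FBS, treated with compound 24 hours at 37C. Luciferase activity read by luminescence after 10 minutes with Amplite reagent.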
* = called active by the depositor; ? = inconclusive; . = not tested or not shown; [ ] = dose if it differs, or a comment. An excerpt weighted towards active compounds, which were near 7.4% of everything screened. Calls come from the whole dose curve; as a rule, active = well fitted curve in the direction sought with a large enough effect; inconclusive = small, poorly fitted or top-dose-only effect, or another doubt; inactive = no such curve, though single readings can be large; an effect the other way counts as inactive or inconclusive. Potency is the fitted concentration of half-maximal effect.

SMILES	NPC1 prom act	FLuc counter	ELG1 genotox	SMN2 splice up	Rab9 prom act
O=C(Nc1ccccc1F)c1ccc2c(Cl)c3c(nc2c1)CCC3	.	0.15µM*	.	?	.
Cc1nc(CCNC(=O)c2cccs2)cs1	-1%	-17%	5%	12%	-1%
O=C(COc1ccccc1[N+](=O)[O-])Nc1ccc(-c2nc3ccccc3s2)cc1	.	-3%	.	.	.
CCOc1ccc(CC(=O)N2CCc3cc(OC)c(OC)cc3C2COc2ccc3c(C)cc(=O)oc3c2)cc1 (stereo not given)	.	4%	.	6%	.
O=C(Nc1nc(-c2nc3ccccc3s2)cs1)c1ccc(S(=O)(=O)N2CCOCC2)cc1	3.2µM*	?	-13%	.	4.5µM*
CCCOc1ccc(C(=O)Nc2ccc(Cl)cn2)cc1	0.71µM*	0.85µM*	?	?	0.5µM*
CC(C)(C)c1csc(NC(=O)c2c(F)c(F)c(F)c(F)c2F)n1	1%	0%	6%	.	11%
COC(=O)c1ccc(COc2ccc(C(C)(C)C)cc2)o1	0.71µM*	17µM*	?	.	0.35µM*
COc1ccc(-c2cc3c(=O)n(CC(=O)NCCCN4CCC(N5CCCCC5)CC4)ncn3n2)cc1	?	11µM*	9%	.	22%
Cc1nc(NCc2ccco2)c2c(C)c(C)sc2n1	-17%	0%	-27%	3.2µM*	-16%
CCCCN1CN=C(Nc2nc3ccccc3o2)NC1	?	?	?	29%	3.5µM*
CN(C)C=Nc1ccc2nn(-c3ccccc3)nc2c1	2.8µM*	5.4µM*	?	5µM*	1µM*
Cc1ccc(-c2nnc(SCC(=O)N/N=C/c3c(C)nn(-c4ccccc4)c3C)n2-c2ccccc2)cc1	0%	-2%	-8%	-8%	0%
COc1ccc(-c2nnc(SC(C)C(=O)NNC(=O)c3ccc(C)cc3)o2)cc1 (stereo not given)	3%	-19%	2%	-27%	14%
O=C(Nc1ccc(F)cc1)NC1CCCCC1	?	?	?	3%	?
CCOC(=O)C1CCCN(C(=O)c2ccc(S(=O)(=O)Nc3ccccc3OC)cc2)C1 (stereo not given)	-8%	1%	-1%	.	1%
CCOc1ccc(NC(=S)N2CCN(S(=O)(=O)c3ccccc3)CC2)cc1	-1%	2%	-4%	.	-2%
S=C(N=Nc1ccccc1)NNc1ccccc1	-2%	19µM*	15%	?	-1%
COc1ccccc1NC(=S)NC(=O)CC(C)C	7%	15µM*	1%	-6%	-1%
Cc1ccc(-c2cnn(-c3cccc([N+](=O)[O-])c3)c2N)cc1	2.2µM*	12µM*	?	29%	3.2µM*
COc1cc2ccccc2cc1C(=O)NCC(c1cccs1)N(C)C (stereo not given)	2.8µM*	5.4µM*	16%	?	?
Cc1cc(-c2nnc(CCC(=O)NCCc3ccccc3F)o2)no1	2%	-4%	4%	.	6%
N#C/C(=C\c1ccc(N2CCCC2)c([N+](=O)[O-])c1)c1nc2ccccc2[nH]1	?	5.4µM*	12%	-11%	?
Cn1c(/C=C/c2ccccc2[N+](=O)[O-])nc2ccccc2c1=O	?	?	4%	.	?
O=C(Nc1ccccc1C(=O)O)c1ccccc1	2%	?	17%	12%	-3%
SMILES	NPC1 prom act	FLuc counter	ELG1 genotox	SMN2 splice up	Rab9 prom act
O=C(NCCO)c1ccc2nc(-c3ccco3)c(-c3ccco3)nc2c1	1%	15µM*	-9%	2%	18%
CC1CCN(S(=O)(=O)c2ccc(N3CCCCS3(=O)=O)cc2)CC1	.	-2%	.	.	.
CCOc1ccc(C(=O)N/N=C/c2ccc(SC)cc2)cc1	2%	-8%	7%	?	-4%
O=C(C[n+]1ccccc1)c1ccc(-c2ccccc2)cc1	-1%	4%	-14%	.	-5%
CCC(=O)Nc1nc(-c2ccc3c(c2)OCCO3)cs1	0.5µM*	6µM*	2.1µM*	2.5µM*	3.2µM*
CSc1ccccc1C(=O)Nc1cc2c(cc1C(=O)O)OCCCO2	-2%	?	9%	.	-1%
O=C(Nc1ccccc1)Nc1ccc(Cl)c(S(=O)(=O)N2CCOCC2)c1	-9%	?	-11%	-20%	-8%
CCN1CCC(N(Cc2ccc3c(c2)OCO3)C(=O)Nc2cc(F)ccc2F)CC1	.	-5%	.	.	.
COc1cccc2cc(CC(=O)c3ccc(C)cc3C)c(=O)oc12	?	11µM*	11%	.	?
Cc1ccc(C(=O)O)cc1NC(=O)Nc1ccc2c(c1)OCO2	13%	?	8%	?	18%
CC1CC1C(=O)Nc1ccc(-c2ccccc2)cc1 (stereo not given)	3.2µM*	9.5µM*	?	13µM*	2.5µM*
CCC(=O)Nc1cccc(NC(=O)c2ccc(C)cc2Cl)c1	21%	19µM*	4%	28%	?
COc1cc(OC)cc(-c2c(-c3ccc(F)cc3)c3cc(-c4cnc(OC)nc4)ccc3n2C)c1	-8%	0%	-2%	.	0%
CCCCNc1c(-c2cccc(-c3cc(C(C)=O)cs3)c2)nc2ccc(C)cn12	12%	11µM*	-16%	.	2%
O=C(Nc1ccc2c(c1)OCCO2)c1ccc(Cl)cc1	0.71µM*	1.5µM*	?	.	0.45µM*
COc1ccc(-c2nc(C)c(CCNC(=O)c3cccc(C)c3)s2)cc1OC	.	24µM*	.	.	.
COc1ccc(-c2nc(NC(C)=O)sc2-c2ccc(OC)cc2)cc1	2%	0%	8%	-1%	0%
COc1cccc(CSc2nnc(-c3ccc(F)cc3)o2)c1	0%	2%[2.3 µM]	5%	14%	12%
COc1cc(SC)ccc1C(=O)Nc1ccccc1C#N	-1%	?	9.2µM*	13µM*	3%
O=C1Nc2ccccc2S/C1=C/NCc1ccccc1Cl	4%	19µM*	1%	2%	12%
Cn1c2ccc(F)cc2c2nnc(SCC(=O)Nc3cccc(O)c3)nc21	4%	9.5µM*	12%	.	1%
COc1cc(/C=N/NC2=NCCCCC2)ccc1O	-3%	-3%	-4%	.	0%
CCc1onc(C)c1C(=O)Nc1ccc2c(c1)OCO2	-1%	2%	1%	.	-6%
Cc1ccc(-n2[nH]c(C)c(/C=N/NC(=O)c3ccc([N+](=O)[O-])cc3)c2=O)c(C)c1	-32%	?	-7%	-90%	-21%
CCc1ccc(C2=CC(c3c(F)cccc3Cl)n3c(nc4ccccc43)N2)cc1 (stereo not given)	.	19µM*	.	.	.
CCOc1ccc2oc(C(=O)NCC3CCCO3)c(C)c2c1 (stereo not given)	?	15µM*	?	.	2.8µM*
CCOC(=O)CSc1nc(-c2ccc3c(c2)OCO3)ccc1C#N	2.5µM*	5.4µM*	?	11%	0.79µM*
Cc1ccc(NC(=S)NC2CCCC2)cc1C	10%	?	6%	?	?
CC(C)Cc1cc(C(=O)Nc2cccnc2)no1	0%	5.4µM*	10µM*	-4%	?
COc1ccc(-c2csc(-c3ccc(O)cc3)n2)cc1	-21%	9.5µM*	?	.	2%

Compound activity deposited in PubChem BioAssay by National Center for Advancing Translational Sciences (NCATS).
